# Assay results reported in PubChem BioAssay (EPA / NIEHS).
# “And” between values parts separate entries of the source, which are not always exact repeats. Identical values can stand only once. A structure can be active in one record and inactive in another. The source made the active and inactive calls. Rule for the calls: active = hit-call score of the fitted dose curve at least 0.9, where 1 is the maximum; inactive = score below 0.9.
# Read-out: Monocyte Chemoattractant Protein-1 (MCP1), CCL2 (gene 6347)
# Assay: BSK_4H_MCP1: BioMAP Diversity Plus: 4H Assay for Monocyte Chemoattractant Protein-1 (MCP1) Biomarker Activity (AID 2283018)
# Settings: primary human endothelial cells (HUVEC); actives raise or lower the signal
# Protocol: BSK_4H is a cell-based, multiplexed-readout assay that uses umbilical vein endothelium, a human vascular primary cell, with measurements taken at 24 hours after chemical dosing in a 96-well plate.BSK_4H_MCP1 is an assay component measured in the BSK_4H assay. It measures MCP-1 antibody related to regulation of gene expression using ELISA technology.Data from the assay component BSK_4H_MCP1 was analyzed into 1 assay endpoint. This assay endpoint, BSK_4H_MCP1, was analyzed with bidirectional fitting relative to DMSO as the negative control and baseline of activity. Using a type of binding reporter, gain or loss-of-signal activity can be used to understand changes in the signaling as they relate to the gene CCL2. Furthermore, this assay endpoint can be referred to as a primary readout, because this assay has produced multiple assay endpoints where this one serves a signaling function. To generalize the intended target to other relatable targets, this assay endpoint is annotated to the cytokine intended target family, where the subfamily is chemotactic factor.
# The levels of cell surface (or secreted, indicated by the prefix "s") biomarker endpoints were measured by ELISA. Overt cytotoxicity to cells in confluent adherent cultures (all systems other than the BT system) was assessed by measuring total protein levels using sulforhodamine B (SRB) staining in parallel cultures at the time of biomarker measurements, indicated as SRB endpoints. For proliferation assays for adherent cell types, individual cell types are cultured at sub-confluence and relative cell numbers quantified by SRB staining at time points optimized for each system (48 h: 3C and CASM3C systems; 72 h: BT and HDF3CGF systems; 96 h: SAg system). SRB was performed by staining cells with 0.1% SRB after fixation with 10% TCA and reading wells at 560 nm.Viability and proliferation of PBMC (T cells) was quantified by Alamar Blue reduction for the SAg and BT systems. For PBMC viability (referred to as PBMC Cytotoxicity within the assay endpoint names), cells were plated (75,000/well in a 96-well plate) and then chemical samples added for 1 h before addition of activators, SEB and TSST-1 (20 ng/mL final concentration each). Cells were incubated for 90 h. Then, Alamar Blue (20 uL/well) (Invitrogen, Cat DAL1100) was added for 6 h, and the plates were read with a fluorescence microplate reader at 546/580 nm (excitation/emission). For PBMC proliferation, cells were plated and activated as above but incubated for only 16 h prior to addition of Alamar Blue. Plates were read after 6 h.
SMILES,AC50,outcome
Clc1ccc(-c2ccccc2)cc1,27.5 µM (active),
CCC(C)c1cc([N+](=O)[O-])cc([N+](=O)[O-])c1OC(=O)C=C(C)C (stereo not given),5.34 µM (active),
COC(C)(C)CCC[C@H](C)C/C=C/C(C)=C/C(=O)OC(C)C,29.8 µM (active),
Oc1ccc(C2(c3ccc(O)cc3)c3ccccc3-c3ccccc32)cc1,13.2 µM (active) and 11.4 µM (active),
C=CC(=O)OCC(CC)CCCC (stereo not given),,inactive
C=CCN(CC=C)C(=O)C(Cl)Cl,,inactive
CC(C)(C)C(=O)CCl,,inactive
CC(C)CCCCCCCOC(=O)c1ccccc1C(=O)OCCCCCCCC(C)C,,inactive
[Cd+2].[Cl-].[Cl-],,inactive
O=C1C=CC(=O)C=C1,33.4 µM (active),inactive
CC(=O)/C=C/c1ccccc1,,inactive
Cc1ccc(OP(=O)(Oc2ccc(C)cc2)Oc2ccc(C)cc2)cc1 (tested in a mixture with another compound),2.31 µM (active),
O=S(=O)(c1ccccc1)c1ccccc1,,inactive
O=c1[nH]c(Cl)c(Cl)cc1Cl,,inactive
Nc1ccc(-c2ccc(N)c(N)c2)cc1N,20 µM (active),
CC1(C)[C@H](C(=O)O[C@H](C#N)c2cccc(Oc3ccccc3)c2)[C@@H]1C=C(Br)Br,0.252 µM (active),inactive
CCCCCCCCCCCC#N,20.6 µM (active),
O=[N+]([O-])C=Cc1ccccc1,8.93 µM (active),
O=P1(NCCCl)OCCCN1CCCl (stereo not given),,inactive

SMILES,AC50,outcome
c1ccc(Nc2ccc3ccccc3c2)cc1,30.7 µM (active),
CC(C)CCCCCCCOP(=O)(Oc1ccccc1)Oc1ccccc1,4.92 µM (active),
CCCOC(=O)c1ccccc1C(=O)OCCC,,inactive
O=C(CCl)c1ccccc1,5.41 µM (active),
O=[N+]([O-])c1ccc(Cl)cc1,,inactive
O=C(O)CCCc1ccc(N(CCCl)CCCl)cc1,,inactive
CC(C)(C)C(O)C(Oc1ccc(-c2ccccc2)cc1)n1cncn1 (stereo not given),31.8 µM (active),
CNC(=O)Oc1cc(C)c(SC)c(C)c1,,inactive
COc1ccc(CO)cc1,,inactive
CC(C)COP(=O)(OCC(C)C)OCC(C)C,,inactive
O=C1C(Cl)=C(Cl)C(=O)C(Cl)=C1Cl,12.3 µM (active),
CCc1cc(C)cc(CC)c1-c1c(OC(=O)C(C)(C)C)n2n(c1=O)CCOCC2,,inactive
N#CCCCCC#N,,inactive
O=c1c2ccccc2c(=O)c2c1cc(Cl)c1[nH]c3c([nH]c12)c(Cl)cc1c(=O)c2ccccc2c(=O)c13,,inactive
CCCC[N+](CCCC)(CCCC)CCCC,,inactive
O=[N+]([O-])O,,inactive
COCC(=O)N(c1c(C)cccc1C)N1CCOC1=O,,inactive
Oc1cc(Cl)ccc1Cl,,inactive
CC(C)(c1cc(Cl)c(O)c(Cl)c1)c1cc(Cl)c(O)c(Cl)c1,20 µM (active),
